# Gal4-VP16 FLuc: VP16 counterscreen qHTS for inhibitors of ROR gamma transcriptional activity; Drosophila S2 Gal4-VP16 UAS-luciferase, luminescence, 20 h; Potency, µM (doses to about 53.6 µM), for inactives: top-dose activity, negative = inhibition, actives largely listed as inhibitors; hit rate 3.5% among 310,000; AID 2546, 2010;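 also: Gal4-VP16 expression switched on by copper sulfate through the metallothionein promoter; potency is read from the fitted curve at half-maximal effect; nearly all actives have a fitted effect of over 50% in size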
# TDP1 cell noCPT: qHTS for Inhibitors of human tyrosyl-DNA phosphodiesterase 1 (TDP1): qHTS in cells in absence of CPT | Potency, µM (titrated, usually from 46.2 µM), inactives show at the top dose activity change, negative = growth inhibition, actives largely listed as inhibitors | DT40 Tdp1-/- hTDP1 cells, no CPT, ATP luminescence, 48 h | hit rate 15% among 420,000 | AID 686978, 2013; also: potency is read from the fitted curve at half-maximal effect; nearly all actives have a fitted effect of over 55% in size
#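 Chicken DT40 Tdp1-/- cells complemented with human TDP1, screened without camptothecin (DMSO vehicle only), 400 cells/well. Compounds pin-transferred, cells incubated at 37 °C for at least 48 hr. Growth read as ATP-dependent luminescence (CellTiter-Glo, 30 min at RT).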
# TDP1 cell CPT: qHTS for Inhibitors of human tyrosyl-DNA phosphodiesterase 1 (TDP1): qHTS in cells in presence of CPT; chicken DT40 Tdp1-/-;hTDP1 cells + 20 nM CPT, ATP luminescence, 48 h; AID 686979, 2013; hit rate 12% among 420,000; Potency, µM (highest dose often 46.2 µM), without a hit: top-dose activity change, negative = growth inhibition, most hits filed as inhibitors; also: potency is read from the fitted curve at half-maximal effect; nearly all actives have a fitted effect of over 55% in size
#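 Chicken DT40 Tdp1-/- cells complemented with human TDP1, 400 cells/well, exposed to compounds plus 20 nM camptothecin for at least 48 h at 37 C; viability read as ATP content by CellTiter-Glo luminescence.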
# ELG1 DNA repair: qHTS screen for small molecules that inhibit ELG1-dependent DNA repair in human embryonic kidney (HEK293T) cells expressing luciferase-tagged ELG1 | HEK293T ELG1-luciferase reporter, luminescence, 16 h; DNA damage induced by 5-fluorouridine | Potency, µM (top dose mostly 46.1 µM), without a hit: at the top dose activity change, negative = inhibition, actives largely listed as inhibitors | hit rate 2.3% among 330,000 | AID 504467, 2011; also: potency is read from the fitted curve at half-maximal effect; nearly all actives have a fitted effect of over 55% in size
#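 5-Fluorouridine DNA damage + compound/DMSO, 2,000 cells/well, 16 h, 37 °C/5% CO2. ONE-Glo, 30 min RT, luminescence. Readout = decrease in reporter signal.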
# IL1B secr inh: qHTS for Inhibitors of Inflammasome Signaling: IL-1-beta AlphaLISA Primary Screen. AID 743279, 2014. THP-1 LPS/ATP IL-1B secretion, AlphaLISA, 16 h; stronger effect = lower value. hit rate 4.7% among 360,000. activity change, % at 57.5 µM; in the data active = activity change below about -50%; inconclusive = mostly about -30% to -49%
#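 Secreted IL-1B measured by AlphaLISA bead assay after 16 h compound exposure of THP-1 cells; compounds (final up to 57.5 uM) added 1 h before LPS (250 ng/mL) and ATP (1.25 mM) stimulation; lower signal means less secretion.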
# RORgamma inh: qHTS for inhibitors of ROR gamma transcriptional activity | Nuclear receptor ROR-gamma (Mus musculus), P51450 | Drosophila S2 Gal4-RORgamma UAS-luciferase reporter, 20 h | Potency, µM (doses to about 53.6 µM), without a hit: at the top dose activity change, negative = inhibition, most hits filed as inhibitors | hit rate 5.4% among 310,000 | AID 2551, 2010; also: potency is read from the fitted curve at half-maximal effect; nearly all actives have a fitted effect of over 60% in size
# Target sequence (P51450 whole entry, looked up, the tested form may be a part): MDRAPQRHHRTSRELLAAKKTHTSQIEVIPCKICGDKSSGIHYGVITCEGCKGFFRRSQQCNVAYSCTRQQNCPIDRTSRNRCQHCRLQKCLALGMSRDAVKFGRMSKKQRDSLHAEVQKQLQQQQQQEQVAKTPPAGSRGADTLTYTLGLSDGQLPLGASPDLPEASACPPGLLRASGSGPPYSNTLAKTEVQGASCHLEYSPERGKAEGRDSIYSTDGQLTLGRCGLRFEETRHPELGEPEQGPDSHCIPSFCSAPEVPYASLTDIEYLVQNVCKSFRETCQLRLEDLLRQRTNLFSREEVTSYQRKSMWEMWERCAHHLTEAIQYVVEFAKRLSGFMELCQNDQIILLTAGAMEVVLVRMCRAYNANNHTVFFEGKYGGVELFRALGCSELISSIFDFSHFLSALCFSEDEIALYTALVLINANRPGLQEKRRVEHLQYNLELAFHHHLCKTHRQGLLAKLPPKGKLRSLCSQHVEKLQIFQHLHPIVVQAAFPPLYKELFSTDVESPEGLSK
#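 Compounds are pin-transferred onto Drosophila Schneider cells expressing a copper-inducible Gal4–ROR gamma transactivation domain fusion. After 1 hr, copper sulfate is added to 700 uM final; luciferase is read 20 hr later.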
# * hit, by the source's call; ? = inconclusive; · = no result given; [ ] = dose if it differs, or a comment. Sampled rows, rich in hits. Any-hit rate of the full collection: about 21%. Unless noted, calls follow the shape of the dose curve; as a rule, active = well fitted curve in the direction sought with a large enough effect; inconclusive = small, poorly fitted or top-dose-only effect, or another doubt; inactive = no such curve, though single readings can be large; an effect the other way counts as inactive or inconclusive. % is scaled to controls: 0 for no effect and ±100 for the full control effect.
SMILES,Gal4-VP16 FLuc,TDP1 cell noCPT,TDP1 cell CPT,ELG1 DNA repair,IL1B secr inh,RORgamma inh
O=[N+]([O-])c1nn(-c2ccccc2)n(O)c1=NC1CCN(Cc2ccccc2)CC1,19.3%[10 µM],9.2µM*,3.26µM*,?,?,-4.3%
CCCCc1ccc(NC(=S)N2CCN(c3ncccn3)CC2)cc1,?,-27.0%,-2.6%,?,34.0,4.47µM*
Cc1cc(C)cc(NC(=O)c2ccc([N+](=O)[O-])o2)c1,?,6.51µM*,7.31µM*,?,-96.1*,?
CCc1ccc(OCC(=O)Nc2ccncc2)c(Br)c1,?,10.3µM*,?,?,-8.8,43.8%
O=C(Nc1ccc(Cl)c(S(=O)(=O)N2CCOCC2)c1)c1ccc2c(c1)OCCO2,2.9%,?,?,23.1µM*,-23.6,?
COc1ccc(NC(=O)N2CC[C@@]3(CCCN(C(=O)c4csnn4)C3)C2)cc1,-4.7%,-14.3%,1.5%,·,·,-11.8%
COc1ccc(S(=O)(=O)NCC(c2cccnc2)N2CCN(c3ccccc3)CC2)cc1C (stereo not drawn),-8.7%,?,?,-11.5%,-5.4,?
CC1CN(CC(=O)Nc2nc(-c3ccc(Cl)cc3)cs2)CC(C)O1 (stereo not drawn),·,23.1µM*,?,·,?,·
Cc1ccc(NC(=O)c2noc3c2CC(C(C)(C)C)CC3)cc1 (stereo not drawn),2.9%,23.1µM*,?,1.0%,-27.3,18.4%
Cc1cccc(NC(=O)CNC(=O)Cn2ncc(Cl)c(Cl)c2=O)c1C,·,9.2µM*,11.6µM*,?,-100.2*,·
CC(=O)N1CCc2c(sc3c2c(=O)n(-c2ccccc2)c(=O)n3CC(=O)c2ccc(Cl)cc2)C1,·,?,-21.0%,·,·,·
CC(=O)Nc1cc(-c2cccc(NS(C)(=O)=O)c2)cn2c(-c3cccc(C(C)=O)c3)cnc12,·,18.4µM*,16.4µM*,·,64.1,·
CN1/C(=C\C=C(C#N)C#N)C(C)(C)c2ccccc21,2.5%,-16.1%,-7.0%,8.7%,19.4,-0.6%
COc1ccc(NC(=O)C(c2ccccc2)n2c(=O)c(-c3cc4ccccc4[nH]3)nc3ccccc32)cc1 (stereo not drawn),·,16.4µM*,16.4µM*,·,-11.7,·
O=C(NCc1ccc(Cl)s1)C1CCC(=O)N(CCc2cccc(F)c2)C1 (stereo not drawn),3.1%,15.0%,-11.1%,-0.3%,9.9,8.1%
NC(=O)C1CCN(C(=O)c2ccc3c(=O)n(Cc4ccco4)c(SCC(=O)c4ccc(F)cc4)nc3c2)CC1,3.2%,·,·,-19.6%,·,12.7%
COc1ccc(-c2nc(-c3ccccc3)c(Nc3c(C)cccc3C)o2)cc1,0.9%,·,·,·,·,-13.3%
CC(=O)Nc1sc(N/N=C/c2ccccc2)nc1-c1ccc(C)cc1,2.5%,?,?,?,-90.2*,-16.7%
CC1(C(=O)Nc2cnc3ccccc3c2)CCN1Cc1ccccc1OC(F)F (stereo not drawn),·,16.4µM*,23.1µM*,·,·,·
Cc1ccccc1NC(=O)Cn1c(NCC(C)O)nc2ccccc21 (stereo not drawn),2.6%,15.7%,-16.6%,19.8%,-22.3,4.1%
C[C@]12CCC3c4ccc(O)cc4CCC3C1CC(O)C2O (stereo partly drawn),-3.7%,7.6%,1.6%,·,·,2.4%
CCN(CC)C(=O)[C@H]1CC(CC(=O)NCC23CC4CC(CC(C4)C2)C3)C(=O)N2CCc3c([nH]c4ccccc34)[C@]12C (stereo partly drawn),·,8.2µM*,16.4µM*,?,?,·
Cc1c(NC(=O)CSc2ccc(Cl)cc2)cccc1-c1nc2ncccc2o1,-9.7%,?,?,9.2µM*,?,-27.0%
O=S(=O)(c1ccccc1)c1nc(-c2ccc(Cl)cc2Cl)oc1N1CCCCCC1,·,18.4µM*,23.1µM*,·,·,·
CN(Cc1ccccc1)C(=O)c1ccc(NC(=O)Cc2ccc(NC(=O)C3CCN(C(=O)C4CCCCC4)CC3)cc2)cc1,·,16.4µM*,23.1µM*,·,29.3,·
SMILES,Gal4-VP16 FLuc,TDP1 cell noCPT,TDP1 cell CPT,ELG1 DNA repair,IL1B secr inh,RORgamma inh
CCOC(=O)c1ccc(NC(=O)COCc2cc(-c3ccc4c(c3)OCO4)on2)cc1,·,-27.2%,-22.2%,·,·,·
COc1ccc(-c2nnc(NC(=O)CSc3ccccc3)s2)cc1OC,22.4µM*,?,-20.3%,24.4%,4.9,?
Cc1c(Cl)cccc1NC(=O)COC(=O)c1c2c(nc3ccccc13)CCN(Cc1ccccc1)C2,-6.8%,16.4µM*,?,13µM*,0.0,0.4%
CC1CCCC(NC(=O)c2nn(C)c3c2CS(=O)(=O)c2ccccc2-3)C1C (stereo not drawn),-1.3%,9.2µM*,?,?,6.4,3.1%
O=C(CCCCCn1c(SCC(=O)c2ccccc2)nc2ccccc2c1=O)NCc1ccco1,-18.7%,20.6µM*,8.2µM*,-20.7%,-7.9,0.0%
CCOC(=O)C1CCN(C(=O)c2cccc(S(=O)(=O)N3CCCc4ccccc43)c2)CC1,·,23.1µM*,?,·,-6.9,·
Cc1ccc(CNC(=O)C2CCN(S(=O)(=O)c3c(C)noc3/C=C/c3cccs3)CC2)cc1,·,?,20.6µM*,·,·,·
Cc1cc2c(cc1C)-n1nnnc1C(N1CCN(C(=O)OCc3ccccc3)CC1)C(=O)N2 (stereo not drawn),·,5.8µM*,6.51µM*,·,-4.0,·
Cc1ccc(S(=O)(=O)NC(C)C(=O)Nc2cccc([N+](=O)[O-])c2)cc1 (stereo not drawn),2.9%,0.7%,0.6%,-18.9%,24.8,2.2%
COc1cc2[nH]c(=O)n(CCC(=O)N3CCN(c4ccc(Cl)cc4)CC3)c(=O)c2cc1OC,·,-24.8%,-21.4%,·,·,·
CC(C)(C)N1C(=O)Cc2c1nc(N)c1c(N)nc(N3CCCCC3CO)c(C#N)c21 (stereo not drawn),1.7%,18.4µM*,20.6µM*,18.4%,-27.4,?
COc1cccc(C2C(C(=O)Nc3ccc(C)cc3C)=C(C)Nc3c(C(=O)Nc4cccc(C)c4)cnn32)c1OC (stereo not drawn),·,-23.5%,-12.6%,·,·,·
O=[N+]([O-])c1nn(-c2ccc3c(c2)OCCO3)n(O)c1=NCc1ccc(F)cc1,-12.2%,?,?,?,-75.6*,22.6%[10 µM]
